Laboratory results reported in PubChem BioAssay (Tox21).
Results filed as inconclusive are left out. Where a call stands in place of a potency, no number is given. Unmarked numbers belong to inactive results. The source made the active and inactive calls. Calls follow the shape of the dose curve; as a rule, active = well fitted cell-killing curve with a large enough effect in the repeat runs; inconclusive = weak or mixed curves, or effect the other way; inactive = flat fitted curve, though single readings scatter.

Assay: Nuclear factor erythroid 2-related factor 2/antioxidant responsive element (Nrf2/ARE) small molecule agonists: qHTS cell viability counter screen in human keratinocytes (AID 1919968); also: nearly all actives have a fitted effect of over 55% in size
Details: KeratinoSens HaCaT ARE cells viability, CellTiter-Fluor, 24 h; series mostly up to 92.4 µM
Text: U.S. Tox21 Program National Center for Advancing Translational Sciences [NCATS] Division of Preclinical Innovation [DPI] U.S. Environmental Protection Agency [EPA] National Institutes of Environmental Health Sciences [NIEHS] National Toxicology Program [NTP] U.S. Food and Drug Administration [FDA] Tox21 Assay Overview: Oxidative stress has been implicated in the pathogenesis of a variety of diseases ranging from cancer to neurodegeneration. The antioxidant response element (ARE) signaling pathway plays an important role in the amelioration of oxidative stress. The KeratinoSens (Givaudan, Switzerland) is an in vitro test method which quantifies luciferase induction as a measure of activation of Keap1-Nrf2-antioxidationt/electrophile response element (ARE) dependant pathway in HaCaT human keratinocytes stably transfected with a selectable plasmid. The KeratinoSens assay is a cell-based assay with a reporter cell line to detect potential skin sensitizers by their ability to induce the Nrf2/ARE-response. The activation of the report gene under culture conditions can be detected by ONE-Glo Luciferase Assay System (Promega, Madison, WI). This cell line has been used to screen the Tox21 10K compound library to identify agonists that induce oxidative stress. The cytotoxicity of the Tox21 compound library against the KS-ARE cell line was tested in parallel by measuring the cell viability using CellTiter- Fluor assay system (Promega, Madison, WI) in the same wells.
Tox21 Assay Protocol Summary: HaCaT derived cell line KeratinoSens were dispensed at 1,500 cells/5uL/well in 1536-well white wall/solid bottom plates using a Multidrop Combi (ThermoFisher Scientific, Waltham, MA) dispenser. After the assay plates were incubated at 37 C/5% CO2 for 5 h, 23 nL of compounds dissolved in DMSO, positive controls or DMSO only was transferred to the assay plate by a pintool workstation (Kalypsys, San Diego, CA). The plates were incubated at 37 C/5% CO2 for 23 h, followed by addition of 1uL/well of CellTiter-Fluor reagent into the assay plates using a Flying Reagent Dispenser (Aurora Discovery, San Diego, CA) for cell viability readout that measures cytotoxicity. After 1 h incubation at 37 C/5% CO2 the fluorescence intensity was measured using a ViewLux (PerkinElmer, Shelton, CT) plate reader.
Potency is read from the fitted curve at half-maximal effect.

| SMILES | Potency | activity change, negative = cytotoxicity |
| --- | --- | --- |
| N#CCc1ccc(Cl)cc1 | inactive | – |
| CC(C)NCC(O)c1ccc(N)c(C#N)c1 (stereo not given) | inactive | – |
| CC(=O)O.CC(=O)O.CC(=O)O.CC(=O)O.CC(=O)O.CC(=O)O.CC(=O)O.O.O.[Cr].[Cr].[Cr] | inactive | – |
| Oc1c(I)cc(I)cc1I | 30.6 µM (active) | – |
| O=C(CBr)OCc1ccccc1 | inactive | – |
| CN(C1CCCCC1)C1CCCCC1 | inactive | – |
| N#CCCSCCC#N | inactive | – |
| COC(=O)c1ccccc1S(=O)(=O)NC(=O)Nc1nc(C)nc(OC)n1 | inactive | – |
| CC(=O)[O-].CC(=O)[O-].O.O.[Zn+2] | inactive | – |
| CC(C)Br | inactive | – |
| CCSC(=O)Cl | inactive | – |
| CC(Cl)CN(C)C (stereo not given) | inactive | – |
| CC(Oc1cccc(Cl)c1)C(=O)O (stereo not given) | inactive | – |
| N#C/C(N)=C(/N)C#N | inactive | – |
| CC(CC(C(N)=O)(c1ccccc1)c1ccccc1)N(C)C (stereo not given) | inactive | – |
| CCN(CC)CCOC(=O)C(C)(c1ccccc1)c1ccccc1 | inactive | – |
| CC(C)CC#N | inactive | – |
| CC(O)C#N (stereo not given) | inactive | – |
| Cc1nnc2n1-c1sc(CCC(=O)N3CCOCC3)cc1C(c1ccccc1Cl)=NC2 | inactive | – |
| CNCC(=O)c1ccc(O)c(O)c1 | inactive | – |

| SMILES | Potency | activity change, negative = cytotoxicity |
| --- | --- | --- |
| NC(=O)CS(=O)C(c1ccccc1)c1ccccc1 (stereo not given) | inactive | – |
| Clc1cc2c(cc1Cl)Oc1cc(Cl)c(Cl)cc1O2 | – | 5.41% [at 0.349 µM] |
| C[N+]1(CCF)[C@@H]2CC[C@H]1CC(OC(=O)C(O)(c1ccccc1)c1ccccc1)C2 (stereo not given in full) | inactive | – |
| CC[C@@H](CO)NC(=O)[C@@H]1C=C2c3cccc4[nH]cc(c34)C[C@H]2N(C)C1 | inactive | – |
| O=C(O)C(O)C(O)C(=O)O (stereo not given) | inactive | – |
| CCNc1nc(Cl)nc(NC(C)(C)C)n1 | inactive | – |
| [Cl][Sn]([Cl])([Cl])[Cl] | inactive | – |
| OC(c1ccc(F)cc1)(c1cncnc1)c1ccccc1Cl (stereo not given) | inactive | – |
| c1ccc2cc3c(cc2c1)-c1cccc2cccc-3c12 | inactive | – |
| CCc1cc2c(s1)-n1c(C)nnc1CN=C2c1ccccc1Cl | inactive | – |
| C[C@]12CC[C@H]3[C@@H](CCC4=CC(=O)CC[C@@H]43)[C@@H]1CC[C@@H]2OC(=O)CCc1ccccc1 | inactive | – |
| CCCOC(=O)Cc1ccc(OCC(=O)N(CC)CC)c(OC)c1 | inactive | – |
| O=C(O)C(F)(F)C(F)(F)C(F)(F)C(F)(F)C(F)(F)C(F)(F)C(F)(F)C(F)(F)C(F)(F)F | inactive | – |
| CC(Cl)(Cl)[N+](=O)[O-] | inactive | – |
| O=C(O)c1ccccc1C(=O)Nc1cccc2ccccc12 | inactive | – |
| CO/N=C(/C1=NOCCO1)c1ccccc1Oc1ncnc(Oc2ccccc2Cl)c1F | inactive | – |
| CCOP(=S)(OCC)Oc1nc(Cl)n(C(C)C)n1 | inactive | – |
| CC(C)CP(=S)(S)CC(C)C | inactive | – |
| Nc1c(Br)cc(Br)c2c1C(=O)c1ccccc1C2=O | – | -10.3% [at 19 µM] |
| CC[C@]1(O)CC[C@H]2[C@@H]3CCC4=CCCC[C@@H]4[C@H]3CC[C@@]21C | inactive | – |
